Screening data deposited in PubChem by National Center for Advancing Translational Sciences (NCATS).
A selection: hits, their analogues and other compounds. The true share with any hit is near 7.5%.
NPC1 prom act: activators of NPC1 promoter. Huh7 NPC1 promoter luciferase reporter, 24 h. Potency, µM (titrated, usually from 9.22 µM), without a hit: at the top dose activation, hits mostly activators. 320,000 tested, 2.4% active; also: % of control where 0% means no effect; nearly all actives have a fitted effect of over 60% in size
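Luminescence read-out of NPC1 promoter-driven luciferase in stably transfected Huh7 cells; compounds delivered in DMSO and left 24 h at 37C, 5% CO2, qHTS titration format.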
ELG1 genotoxic: inducers of genotoxicity in HEK293T ELG1-luciferase cells. HEK293T ELG1-luciferase reporter, luminescence, 16 h. Potency, µM (highest dose often 46 µM), for the others: at the top dose activity change, positive = activation, most hits filed as activators. 330,000 tested, 1.3% active. AID 504466; also: % of control where 0% means no effect; nearly all actives have a fitted effect of over 60% in size
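ELG1-luciferase HEK293T cells, 2,000/well; compound pinned in; 16 hr, 37 °C, 5% CO2; ONE-Glo, 30 min RT; luminescence on CCD imager.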
KinaseGlo FLuc: counter-screen: inhibitors of Kinase-Glo firefly luciferase; 200,000 tested, 0.28% active; Q27757; AID 1379; Kinase-Glo luciferase, ATP luminescence, 8 min; Potency, µM (series often up to 38.3 µM), for inactives: top-dose activity change, negative = inhibition, usual class: inhibitors; also: % is scaled to controls: 0 for no effect and ±100 for the full control effect; nearly all actives have a fitted effect of over 60% in size
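Luminescence was the read-out, taken after 8-minute incubation at ambient temperature. Luciferase turned over luciferin with 10 uM ATP in imidazole pH 7.2 buffer containing KCl, MgCl2, Tween 20 and BSA.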
FLuc counter: inhibits or activates purified firefly luciferase, miR-21 counter-screen; P08659; purified FLuc, Km substrates, luminescence inhibition; Potency, µM (series often up to 57.5 µM), inactives show at the top dose activity change, negative = inhibition, most hits filed as inhibitors; 360,000 tested, 6.9% active;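 also: plate controls were vehicle for no effect and reference inhibitor for full effect; nearly all actives have a fitted effect of over 55% in size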
Target sequence (P08659 whole entry, looked up): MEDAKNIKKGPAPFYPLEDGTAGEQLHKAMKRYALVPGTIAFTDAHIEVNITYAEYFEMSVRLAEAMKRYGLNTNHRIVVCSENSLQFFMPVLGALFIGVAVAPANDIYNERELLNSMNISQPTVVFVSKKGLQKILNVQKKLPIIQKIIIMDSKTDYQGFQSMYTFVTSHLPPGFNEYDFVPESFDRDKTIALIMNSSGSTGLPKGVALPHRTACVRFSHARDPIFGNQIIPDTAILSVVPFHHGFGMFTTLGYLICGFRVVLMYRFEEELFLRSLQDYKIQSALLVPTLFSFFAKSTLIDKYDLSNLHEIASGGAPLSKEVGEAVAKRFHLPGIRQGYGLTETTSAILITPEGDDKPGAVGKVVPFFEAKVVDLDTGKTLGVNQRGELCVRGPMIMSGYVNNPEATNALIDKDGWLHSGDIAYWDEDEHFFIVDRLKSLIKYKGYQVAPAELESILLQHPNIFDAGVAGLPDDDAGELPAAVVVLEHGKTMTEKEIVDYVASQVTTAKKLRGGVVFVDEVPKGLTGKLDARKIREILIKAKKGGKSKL
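Purified P. pyralis luciferase, 10 nM final, with Km-level 10 uM D-luciferin and 10 uM ATP in 50 mM Tris acetate pH 7.5, 10 mM Mg acetate, 0.01% Tween-20, 0.05% BSA; 6-point qHTS titration about 60 µM downward; luminescence read.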
SMN2 splice up: enhancers of SMN2 splice variant expression | HEK293 SMN2-luciferase splicing reporter, luminescence, 30-36 h | Potency, µM (series often up to 46.1 µM), for inactives: at the top dose activity change, positive = activation, hits mostly activators | 210,000 tested, 2.8% active; also: % of control where 0% means no effect; nearly all actives have a fitted effect of over 55% in size
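HEK293 cells carry an SMN2 minigene-luciferase reporter in which exon 7 inclusion puts luciferase in frame. Cells were seeded at 2000 cells/well, attached for 10-12 hours, then exposed to compounds for 30-36 hours at 37C before ONE-Glo luminescence.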
Rab9 prom act: activators of Rab9 promoter. Huh7 Rab9 promoter-luciferase reporter, luminescence, 24 h. Potency, µM (series often up to 9.22 µM), inactives show top-dose activation, negative = inhibition, actives largely listed as activators. 320,000 tested, 2.8% active. AID 485297; also: % of control where 0% means no effect; nearly all actives have a fitted effect of over 60% in size
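Luciferase signal after 10 min detection reagent at ambient indicates Rab9 promoter upregulation; stably transfected Huh7 cells were treated 24 h with compound in DMSO at 37 °C, 5% CO2.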
Active calls of the source: *; ? = inconclusive; nt = no result given; ! = not confirmed by another sample; [ ] = remark or other dose. Calls follow the shape of the dose curve; as a rule, active = well fitted curve in the direction sought with a large enough effect; inconclusive = small, poorly fitted or top-dose-only effect, or another doubt; inactive = no such curve, though single readings can be large; an effect the other way counts as inactive or inconclusive. Potency is read from the fitted curve at half-maximal effect.

SMILES | NPC1 prom act | ELG1 genotoxic | KinaseGlo FLuc | FLuc counter | SMN2 splice up | Rab9 prom act
Cn1ccs/c1=N\C(=O)Nc1cccc(C(F)(F)F)c1 | ? | 4% | nt | 24µM* | nt | 28%
CC(=O)Nc1csc2ccccc12 | 1% | -2% | -2% | 1% | 18% | 0%
CCCN(Cc1nnc(-c2ccccc2Cl)o1)C(=O)c1cc2ccccc2o1 | -4% | 1% | nt | ? | nt | 2%
Clc1ccc(-n2nnc(-c3nccs3)n2)cc1Cl | 1.6µM* | 5.2µM* | nt | 1.9µM* | nt | 0.89µM*
O=C1ON=C(c2ccccc2)/C1=C/c1ccc(O)cc1 | -4% | ? | nt | ? | nt | -1%
Cc1ccccc1Nc1nc(-c2ccccc2)c(C(=O)Nc2cccnc2)s1 | 0% | -2% | -4% | 15µM* | 4% | 2%
COc1ccc(NC(=O)c2cc3ccccn3n2)cc1 | 1µM* | 1.2µM* | -25% | 2.1µM* | 6.3µM* | ?
CC(=O)N1c2ccc(S(=O)(=O)N(C)CC(=O)NCc3ccc(C)cc3)cc2CC1C (stereo not drawn) | 3% | -2% | nt | 2% | nt | -4%
CS(=O)(=O)c1ccc(Cl)c(NC(=O)CCN2C(=O)C3CC=CCC3C2=O)c1 (stereo not drawn) | 0% | -5% | nt | 5% | nt | 1%
Cc1ccc(C)n1-c1ccc(C(=O)Nc2ccccc2F)cc1 | ? | ? | -6% | ? | nt | ?
CC(=O)c1ccc(S(=O)(=O)NCCCC(=O)N(C)Cc2ccc3c(c2)OCO3)cc1 | -10% | -3% | nt | nt | nt | -3%
CC(C)c1ccc(OCC(=O)Nc2ccc(S(=O)(=O)Nc3ncccn3)cc2)cc1 | nt | nt | nt | 9.5µM* | 3% | nt
O=C(O)/C=C\c1ccc(O)c(O)c1 | nt | nt | 3%[17.1 µM] | nt | -2%[20.6 µM] | nt
Cc1ccccc1Cn1c(=O)n(CCCCC(=O)NCc2ccccc2Cl)c(=O)c2ccccc21 | nt | nt | nt | -4% | 5% | nt
Cc1ccc(S(=O)(=O)N(C)C)cc1NC(=O)COc1ccc(-c2nnco2)cc1 | -6% | -2% | nt | 17µM* | nt | -2%
CS(=O)(=O)c1ncc(Cl)c(C(=O)Nc2ccc(N3CCOCC3)cc2)n1 | -43% | ? | 0% | 12µM* | 26% | -56%
C#CCCCCCCCCCCCc1ccco1 | nt | nt | -1% | nt | -3% | nt
O=C(COC(=O)c1ccccc1O)NNC(=O)c1ccc(Br)cc1 | -2% | -1% | nt | -1% | nt | -4%
CCOC(=O)c1cccc(NC(=O)/C=C/c2ccc3c(c2)OCO3)c1 | 0.32µM* | ? | -4% | 1.9µM* | ? | 0.32µM*
Cc1c(CC(=O)N[C@H](C(=O)O)C(C)C)c(=O)oc2cc3c(cc12)CCC(C)(C)O3 | 2.8µM* | ? | nt | 11µM* | nt | 1.8µM*
N#Cc1ccc(/C=N/NC(=S)Nc2ccc(S(=O)(=O)N3CCOCC3)cc2)cc1 | -4% | -5% | nt | -17% | nt | -4%
Cc1ccc(C=Nc2ccccc2C(N)=O)o1 | ? | ? | ? | 27µM* | 11µM* | 3.5µM*
COCCN(CCOC)c1nc(C)nc2c1nc(-c1ccccc1)n2CCN1CCCC1 | nt | nt | -2% | nt | -6% | nt
CCOC(=O)c1c(C)[nH]c(CCC(=O)Nc2cc(C)ccc2OC)c1C | nt | nt | nt | 7% | nt | nt
COc1ccc2nc(N/C(N)=N/C(=S)Nc3cccc(C)c3)nc(C)c2c1 | -3% | -4% | 2% | ? | -29% | -5%
SMILES | NPC1 prom act | ELG1 genotoxic | KinaseGlo FLuc | FLuc counter | SMN2 splice up | Rab9 prom act
COc1ccc(/C=C/C(=O)Oc2ccc(/C=N/NC(=O)COc3c(C)cccc3C)cc2)cc1 | -2% | 21% | 1% | 0% | ? | -7%
Cc1ccc(C(=O)N(Cc2nnc(-c3ccc(Cl)cc3)o2)C2CC2)o1 | 1% | 1% | nt | -26% | nt | -5%
CC(=O)Nc1ccc(C(=O)NCCc2ccccc2)cc1 | ? | ? | 1% | ? | 16µM* | ?
Cc1cccc(NC(=O)c2ccc3c(c2)OCCO3)c1 | 0.89µM* | ? | nt | 0.76µM* | nt | 0.63µM*
CC(Oc1ccc(Cl)cc1Cl)c1nc(-c2ccc(NC(=O)c3ccccn3)cc2)no1 (stereo not drawn) | 2.8µM* | ? | -11% | 9.5µM* | ? | ?
Cc1ccc2nc(SC(C)C(=O)NC3CCCC3)[nH]c2c1 (stereo not drawn) | nt | -5% | nt | nt | nt | nt
Fc1cccc(CSc2nc3ccncc3[nH]2)c1 | 25% | 16% | -20% | ? | 11µM* | ?
Fc1ccc(-c2cc3nc4c(c(N5CCOCC5)n3n2)CCCC4)cc1 | -2% | -3% | 7% | 21µM* | -16% | -2%
COc1ccc(-c2coc3cc(OC(C)=O)cc(OC(C)=O)c3c2=O)cc1 | nt | nt | -2% | nt | 8.9µM* | nt
CC(=O)N1CCC2(CC1)CN(c1ccncc1)C2 | nt | nt | -2% | nt | -12% | nt
Cn1c(SCC(=O)Nc2cccnc2Cl)nc2ccccc21 | nt | 9% | nt | nt | nt | nt
Cc1nc(NCCc2ccccc2)sc1C(=O)O | ? | 13% | nt | 17µM* | nt | 29%
CN1CCN(C(=O)c2cc(-c3ccccc3)on2)CC1 | ? | 17% | -1% | ? | ? | ?
CS(=O)(=O)n1nc(OC(=O)c2cc(Br)ccc2Cl)cc1N | -3% | 2% | 1% | ? | 6% | 1%
COc1cc(/C=C2\CCC(C3CCCC3)C2=O)ccc1OC(C)C (stereo not drawn) | -5% | 17% | nt | 15µM* | nt | 0%[1.84 µM]
Cc1cc(=O)[nH]c(N/N=C/c2ccc([N+](=O)[O-])cc2)n1 | -2% | 10% | 3% | -1% | -10% | 0%
C(=N\Nc1ccccn1)/c1c[nH]c2ccccc12 | -3% | ? | nt | 15µM* | nt | 28%
Nc1ncnc2c1C(c1ccccc1)c1c(ccc3ccccc13)O2 (stereo not drawn) | nt | 8% | nt | nt | nt | nt
COc1ccc(/C=C/C(=O)c2ccc(NC(=O)c3cccs3)cc2)cc1OC | ? | ? | 4% | 13µM* | 16µM* | ?
Cc1cc2oc(C(=O)Nc3cccc(-c4nc5ccccc5o4)c3)c(C)c2cc1Cl | nt | nt | nt | -2% | nt | nt
